# Experimental data: PubChem BioAssay
# Values joined by “and” are separate entries in the source; they are usually repeats but may differ in a detail not shown here. Equal values may be shown once. The source holds several records for some structures; these can differ, active in one and inactive in another. Active and inactive are the calls of the source. Rule as the data show it: active = inhibition above about 80%; inactive = the rest.
# Assay: RCMB18 cell growth, single agent and combined, cisplatin and BGB IC40 combos (AID 1671462);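 also: cells exposed to compound for four days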
# Conditions: RCMB18 medulloblastoma cells, measured here: BGB IC40 combination, at 0.05 µM, stronger effect = higher value
row,Structure (SMILES),inhibition
1,Cc1c(N)nc(C(CC(N)=O)NCC(N)C(N)=O)nc1C(=O)NC(C(=O)NC(C)C(O)C(C)C(=O)NC(C(=O)NCCc1nc(-c2nc(C(=O)NCCC[S+](C)C)cs2)cs1)C(C)O)C(O[C@@H]1O[C@@H](CO)[C@@H](O)[C@H](O)[C@@H]1O[C@H]1O[C@H](CO)[C@@H](O)[C@H](OC(N)=O)[C@@H]1O)c1cnc[nH]1 (stereo not given in full),-15.7% and -30.1%
2,O=c1[nH]c(=O)n(C2OC(CO)C(O)C2O)cc1F (stereo not given),14.4%
3,O=P(O)(NCCCl)NCCCl,-4.66%
4,CC1(C)C(C(=O)Nc2ccc(S(=O)(=O)c3ccc(NC(=O)C4C(C)(C)C4(C)C)cc3)cc2)C1(C)C,3.16%
5,CCC1(O)C(=O)OCc2c1cc1n(c2=O)Cc2cc3ccccc3nc2-1 (stereo not given),5.45% and -12%
6,NC(Cc1ccc(N(CCCl)CCCl)cc1)C(=O)O (stereo not given),-33.2%
7,COc1cc([C@@H]2c3cc4c(cc3[C@H](O)[C@H]3COC(=O)[C@H]23)OCO4)cc(OC)c1O,-8.85% and -7.39%
8,COc1cc(C2c3cc4c(cc3C(O)C3COC(=O)C23)OCO4)cc(OC)c1OC (stereo not given),11.1%

# Same assay, conditions: RCMB18 medulloblastoma cells, measured here: combination with cisplatin, at 0.5 µM, stronger effect = higher value
row,Structure (SMILES),inhibition
1,Cc1c(N)nc(C(CC(N)=O)NCC(N)C(N)=O)nc1C(=O)NC(C(=O)NC(C)C(O)C(C)C(=O)NC(C(=O)NCCc1nc(-c2nc(C(=O)NCCC[S+](C)C)cs2)cs1)C(C)O)C(O[C@@H]1O[C@@H](CO)[C@@H](O)[C@H](O)[C@@H]1O[C@H]1O[C@H](CO)[C@@H](O)[C@H](OC(N)=O)[C@@H]1O)c1cnc[nH]1 (stereo not given in full),27.9% and 2.02%
2,O=c1[nH]c(=O)n(C2OC(CO)C(O)C2O)cc1F (stereo not given),45.3%
3,O=P(O)(NCCCl)NCCCl,-18.6%
4,CC1(C)C(C(=O)Nc2ccc(S(=O)(=O)c3ccc(NC(=O)C4C(C)(C)C4(C)C)cc3)cc2)C1(C)C,-23.3%
5,CCC1(O)C(=O)OCc2c1cc1n(c2=O)Cc2cc3ccccc3nc2-1 (stereo not given),49.2% and 53.3%
6,NC(Cc1ccc(N(CCCl)CCCl)cc1)C(=O)O (stereo not given),-31.6%
7,COc1cc([C@@H]2c3cc4c(cc3[C@H](O)[C@H]3COC(=O)[C@H]23)OCO4)cc(OC)c1O,22% and 15.3%
8,COc1cc(C2c3cc4c(cc3C(O)C3COC(=O)C23)OCO4)cc(OC)c1OC (stereo not given),20.9%

# Same assay, conditions: RCMB18 medulloblastoma cells, single agent, at 5 µM, stronger effect = higher value
row,Structure (SMILES),inhibition
1,Cc1c(N)nc(C(CC(N)=O)NCC(N)C(N)=O)nc1C(=O)NC(C(=O)NC(C)C(O)C(C)C(=O)NC(C(=O)NCCc1nc(-c2nc(C(=O)NCCC[S+](C)C)cs2)cs1)C(C)O)C(O[C@@H]1O[C@@H](CO)[C@@H](O)[C@H](O)[C@@H]1O[C@H]1O[C@H](CO)[C@@H](O)[C@H](OC(N)=O)[C@@H]1O)c1cnc[nH]1 (stereo not given in full),-20% and -46.7%
2,O=c1[nH]c(=O)n(C2OC(CO)C(O)C2O)cc1F (stereo not given),63.7%
3,O=P(O)(NCCCl)NCCCl,-40.3%
4,CC1(C)C(C(=O)Nc2ccc(S(=O)(=O)c3ccc(NC(=O)C4C(C)(C)C4(C)C)cc3)cc2)C1(C)C,22.7%
5,CCC1(O)C(=O)OCc2c1cc1n(c2=O)Cc2cc3ccccc3nc2-1 (stereo not given),23.3% and 47.8%
6,NC(Cc1ccc(N(CCCl)CCCl)cc1)C(=O)O (stereo not given),-6.56%
7,COc1cc([C@@H]2c3cc4c(cc3[C@H](O)[C@H]3COC(=O)[C@H]23)OCO4)cc(OC)c1O,43.2% and -3.33%
8,COc1cc(C2c3cc4c(cc3C(O)C3COC(=O)C23)OCO4)cc(OC)c1OC (stereo not given),18.7%

# Assay: CRL1545 cell growth, single agent and combined, cisplatin and BGB IC20 combos (AID 1671464);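 also: cells exposed to compound for 96 hours before readout; 0% = vehicle DMSO and 100% = high DMSO killing control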
# Conditions: CRL1545 osteosarcoma cells, at 0.5 µM, stronger effect = higher value
row,Structure (SMILES),inhibition
1,Cc1c(N)nc(C(CC(N)=O)NCC(N)C(N)=O)nc1C(=O)NC(C(=O)NC(C)C(O)C(C)C(=O)NC(C(=O)NCCc1nc(-c2nc(C(=O)NCCC[S+](C)C)cs2)cs1)C(C)O)C(O[C@@H]1O[C@@H](CO)[C@@H](O)[C@H](O)[C@@H]1O[C@H]1O[C@H](CO)[C@@H](O)[C@H](OC(N)=O)[C@@H]1O)c1cnc[nH]1 (stereo not given in full),32% (inactive) and 45.1% (inactive)
2,O=c1[nH]c(=O)n(C2OC(CO)C(O)C2O)cc1F (stereo not given),82.5% (active)
3,O=P(O)(NCCCl)NCCCl,-42.1% (inactive)
4,CC1(C)C(C(=O)Nc2ccc(S(=O)(=O)c3ccc(NC(=O)C4C(C)(C)C4(C)C)cc3)cc2)C1(C)C,-34.4% (inactive)
5,CCC1(O)C(=O)OCc2c1cc1n(c2=O)Cc2cc3ccccc3nc2-1 (stereo not given),54% (inactive) and 96.2% (active)
6,NC(Cc1ccc(N(CCCl)CCCl)cc1)C(=O)O (stereo not given),-21.6% (inactive)
7,COc1cc([C@@H]2c3cc4c(cc3[C@H](O)[C@H]3COC(=O)[C@H]23)OCO4)cc(OC)c1O,56.5% (inactive) and 47% (inactive)
8,COc1cc(C2c3cc4c(cc3C(O)C3COC(=O)C23)OCO4)cc(OC)c1OC (stereo not given),74.4% (inactive)

# Same assay, conditions: CRL1545 osteosarcoma cells, measured here: with BGB IC20 combination, at 0.5 µM, stronger effect = higher value
row,Structure (SMILES),inhibition
1,Cc1c(N)nc(C(CC(N)=O)NCC(N)C(N)=O)nc1C(=O)NC(C(=O)NC(C)C(O)C(C)C(=O)NC(C(=O)NCCc1nc(-c2nc(C(=O)NCCC[S+](C)C)cs2)cs1)C(C)O)C(O[C@@H]1O[C@@H](CO)[C@@H](O)[C@H](O)[C@@H]1O[C@H]1O[C@H](CO)[C@@H](O)[C@H](OC(N)=O)[C@@H]1O)c1cnc[nH]1 (stereo not given in full),25.4% and 41.5%
2,O=c1[nH]c(=O)n(C2OC(CO)C(O)C2O)cc1F (stereo not given),77.3%
3,O=P(O)(NCCCl)NCCCl,-36.5%
4,CC1(C)C(C(=O)Nc2ccc(S(=O)(=O)c3ccc(NC(=O)C4C(C)(C)C4(C)C)cc3)cc2)C1(C)C,-61.8%
5,CCC1(O)C(=O)OCc2c1cc1n(c2=O)Cc2cc3ccccc3nc2-1 (stereo not given),77.9% and 98.4%
6,NC(Cc1ccc(N(CCCl)CCCl)cc1)C(=O)O (stereo not given),-14.9%
7,COc1cc([C@@H]2c3cc4c(cc3[C@H](O)[C@H]3COC(=O)[C@H]23)OCO4)cc(OC)c1O,55% and 43.8%
8,COc1cc(C2c3cc4c(cc3C(O)C3COC(=O)C23)OCO4)cc(OC)c1OC (stereo not given),70.7%
